# Only some compounds are listed: those with a hit (about 1.3% of all), similar ones and a draw of the others.
# Glioma ERSR ind – ER stress response induction in glioma | actives 0.02% (n = 420,000) | AID 602332 | U87-MG GRP78 promoter luciferase reporter, 16 h | Potency, µM, for inactives: at the top dose activation, hits mostly activators; also: potency is read from the fitted curve at half-maximal effect; series mostly up to about 76 µM; % of control where 0% means no effect; nearly all actives have a fitted effect of over 35% in size
#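 Stably transfected U87-MG human glioma cells carrying a GRP78-based luminescent sensor were seeded at 1000 cells/well, pin-dosed with compounds and incubated 16 h. Luciferase reagent was then added, and end-point luminescence was read after 10 min at room temperature.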
# 12-LOX inh – blocks human arachidonate 12S-lipoxygenase; purified 12hLO, xylenol orange hydroperoxide absorbance; actives 1.1% (n = 580,000); Potency, µM (titrated, usually from 108 µM), for the others: at the top dose activity change, negative = inhibition, most hits filed as inhibitors; P18054; also: potency is read from the fitted curve at half-maximal effect; % is scaled to controls: 0 for no effect and ±100 for the full control effect
# Target sequence (P18054 whole entry, looked up): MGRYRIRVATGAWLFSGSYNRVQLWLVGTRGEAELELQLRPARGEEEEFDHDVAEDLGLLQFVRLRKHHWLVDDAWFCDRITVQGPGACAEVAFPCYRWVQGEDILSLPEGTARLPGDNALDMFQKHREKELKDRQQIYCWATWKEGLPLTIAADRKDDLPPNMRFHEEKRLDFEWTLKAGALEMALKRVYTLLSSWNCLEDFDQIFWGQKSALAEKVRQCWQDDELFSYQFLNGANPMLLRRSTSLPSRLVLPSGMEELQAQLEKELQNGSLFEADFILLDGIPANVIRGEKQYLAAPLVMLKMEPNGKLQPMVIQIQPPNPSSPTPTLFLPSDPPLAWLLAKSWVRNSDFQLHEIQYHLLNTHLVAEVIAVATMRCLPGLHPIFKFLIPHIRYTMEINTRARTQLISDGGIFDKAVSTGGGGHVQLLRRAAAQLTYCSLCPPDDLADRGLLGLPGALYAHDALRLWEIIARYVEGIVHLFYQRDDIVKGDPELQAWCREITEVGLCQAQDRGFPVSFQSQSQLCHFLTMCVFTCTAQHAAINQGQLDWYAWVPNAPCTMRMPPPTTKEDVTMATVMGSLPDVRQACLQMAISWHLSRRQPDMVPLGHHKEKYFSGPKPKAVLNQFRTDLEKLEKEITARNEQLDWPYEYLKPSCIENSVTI
#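 Hydroperoxide product was detected by ferrous iron/xylenol orange as the 573 to 405 nm absorbance ratio. Arachidonic acid at 40 uM (final) was turned over for 30 min at room temperature by 150 nM human 12hLO, pH 7.0 Hepes buffer, after 15 min compound preincubation.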
# Vif-APOBEC3G blk – Vif-A3G binding inhibition | Q9HC16 | HeLa A3G-eYFP + Vif (tagged APOBEC3G with the HIV-1 protein that degrades it), YFP fluorescence, overnight | Potency, µM (titrated, usually from 46.1 µM), inactives show top-dose activity, negative = active, actives largely listed as inhibitors | actives 0.076% (n = 410,000) | AID 602310; also: potency is read from the fitted curve at half-maximal effect; % is scaled to controls: 0 for no effect and ±100 for the full control effect; nearly all actives have a fitted effect of over 60% in size
#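 Read-out is eYFP fluorescence (Ex 488/Em 500-530) from Vif-expressing HeLa A3G-eYFP cells; more signal means A3G escaped Vif-mediated degradation. Cells plated overnight, compound pinned in, incubated overnight at 37 deg C.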
# TRPML1 ag – agonists of human TRPML1 channel; actives 0.12% (n = 410,000); TRPML1-expressing cells, Ca2+ dye fluorescence, FDSS; activation, % (test concentration not listed); Q9GZU1; in the data active = activation above about 50%; inconclusive = mostly about 30% to 49%; also: 0% is about no effect
#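 Tet-induced TRPML1-DL cells, 1,500 per well, cultured overnight, were loaded with a no-wash Ca2+ dye for 45–90 min. Calcium fluorescence was recorded on the FDSS for 110 s after compound addition, before the EC80 agonist (4 uM 54-4) was added.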
# Vif-A3F inh – blocks the Vif interaction with APOBEC3F; HeLa A3F-eYFP + Vif (tagged APOBEC3F with the HIV-1 protein that degrades it), YFP fluorescence increase; Potency, µM (series often up to 46.1 µM), for inactives: at the top dose activity, negative = active; actives 0.2% (n = 390,000); AID 602313; also: potency is read from the fitted curve at half-maximal effect; % of control where 0% means no effect; nearly all actives have a fitted effect of over 65% in size
#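 HeLa cells stably expressing A3F-eYFP plus Vif, plated and incubated overnight at 37 deg C, then exposed to compounds overnight at 37 deg C. Blocked degradation read as raised yellow fluorescence (Ex 488/Em 500-530).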
# TRPML1 inh – human mucolipin-1 channel inhibition; TRPML1-inducible cells, Ca2+ dye fluorescence, FDSS; stronger effect = lower value; inhibition of EC80 agonist-evoked calcium signal; activity change, negative = inhibition, % (no concentration beside the values); AID 624415; actives 0.02% (n = 390,000); in the data active = activity change below about -50%; inconclusive = between about -30% and that limit;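 also: stimulus is agonist 54-4 at its EC80 concentration; % is scaled to controls: 0 for no effect and ±100 for the full control effect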
#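 Calcium fluorescence in TRPML1-DL cells induced overnight with Tet: a 110 s read after compound pin addition, then a 110 s antagonist read after challenge with 54-4 at 4 uM final (EC80).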
# * hit, by the source's call; i = inactive; ? = inconclusive; / = no result given. Unless noted, calls follow the shape of the dose curve; as a rule, active = well fitted curve in the direction sought with a large enough effect; inconclusive = small, poorly fitted or top-dose-only effect, or another doubt; inactive = no such curve, though single readings can be large; an effect the other way counts as inactive or inconclusive.
SMILES,Glioma ERSR ind,12-LOX inh,Vif-APOBEC3G blk,TRPML1 ag,Vif-A3F inh,TRPML1 inh
S=C(NCc1ccccc1)NCc1ccccc1,-1.4%,-3.1%,1.6%,-0.4,-5.6%,7.2
CN(C)c1ccc(/C=C/c2ccnc3ccccc23)cc1[N+](=O)[O-],0.2%,/,1.4%,-0.8,/,/
COc1cc(/C=C(\C#N)c2nc3ccccc3o2)ccc1O,9.9%,?,5.3%,53.1*,-100.2%,-2.6
CCCCC[n+]1cccc2c3ccccc3ccc21,-5.5%,44.7µM*,8.2%,0.5,-5.3%,13.5
CCCCC1=CC2=CC(=O)C(C)(OC(=O)CC)C(=O)C2=CN1CCc1ccc(Br)cc1 (stereo not drawn),-3.8%,39.8µM*,0.5%,0.7,1.1%,-10.1
Cc1ccc(N2C(=O)c3cccc4c(C(=O)O)ccc(c34)C2=O)cc1,/,-18.0%,/,/,/,/
COC(=O)c1cc(COC(=O)c2cccnc2SC)oc1C,-6.0%,39.8µM*,-1.0%,9.0,-0.3%,2.7
O=[N+]([O-])c1ccccc1/C=N/OCc1c(F)cccc1Cl,/,-49.5%,/,/,/,/
COc1cc(/C=C2\SC(=S)N(NC(=O)c3ccncc3)C2=O)ccc1O,-1.7%,?,-9.5%,/,-11.2%,/
S=C(NN=C1CCCCCC1)Nc1ccc(Cl)cc1,-3.3%,?,-10.8%,0.4,-4.5%,16.8
O=C(CSc1nc2ccccc2c(=O)[nH]1)c1cccs1,4.5%,6.31µM*,-1.0%,1.7,-0.9%,-9.7
O=C(Nc1ccc(Br)cc1)c1cc(-c2cccnc2)nc2ccccc12,/,-26.1%,/,/,/,/
CC(=O)Nc1cccc(NC(=O)c2cc3ccccc3n2C)c1,/,4.3%,/,/,/,/
CCN(CC)c1ccc(C=Nc2ccc(F)cc2)cc1,/,31.3%,/,/,/,/
O=C(NC1CCCC1)c1cccc(NC(=O)c2ccco2)c1,2.1%,-5.2%,0.0%,60.2*,-2.7%,-21.5
Cc1nc(N=Nc2cc([N+](=O)[O-])ccc2Cl)c(COP(=O)(O)O)c(C=O)c1O,-2.0%,11.2µM*,/,/,/,/
CCS(=O)(=O)N1CCc2cc(C(=O)CSc3cccc(OC)c3)ccc21,/,-17.4%,/,/,/,/
CCCCCN1CC(=O)N2Cc3[nH]c4ccccc4c3C[C@H]2C1=O,-3.6%,?,1.4%,0.2,-7.1%,7.2
Cc1ccc(C(=O)O)cc1NC(=S)NC(=O)c1ccc(-c2ccc(Cl)cc2)o1,-0.5%,2µM*,0.8%,/,1.5%,/
CS(=O)(=O)Nc1cccc(-c2cc(NCc3ccccc3)ncn2)c1,-2.2%,11.2µM*,/,/,/,/
CC1C(=O)N2CCCc3cc(S(=O)(=O)N(Cc4ccccc4)c4ccccc4)cc1c32 (stereo not drawn),/,10µM*,/,/,/,/
COc1ccc(C(C)=O)cc1COC(=O)c1cc(Br)ccc1Cl,/,0.3%,/,/,/,/
Brc1ccc(OCCSc2nc3ccccc3o2)cc1,/,88.9%,/,/,/,/
COc1ccc(NC(=S)NCCc2c[nH]c3ccccc23)cc1,-6.0%,50.1µM*,0.2%,0.5,-18.8%,-26.9
COc1cccc(-c2cncnc2Nc2ccccc2)c1,2.2%,39.8µM*,/,/,/,/
SMILES,Glioma ERSR ind,12-LOX inh,Vif-APOBEC3G blk,TRPML1 ag,Vif-A3F inh,TRPML1 inh
CCN1/C(=C/C=C/C=C/c2sc3ccccc3[n+]2CC)Sc2ccccc21,-9.9%,/,1.7%,-0.5,/,/
O=C(COc1ccccc1)Nc1ccccc1C(=O)c1ccccc1,/,24.2%,/,/,/,/
COc1ccc(C(=O)NC(=S)NCCc2ccccc2)cc1,1.3%,15.8µM*,-2.7%,2.1,?,4.6
COc1ccc(NC(=O)c2cccs2)cc1,-1.8%,-3.4%,0.5%,-0.1,-8.5%,6.0
CN(C)CCNc1nnnc2c1sc1nc(N3CCOCC3)c3c(c12)CC(C)(C)OC3,/,9.1%,/,/,/,/
Cc1c2cc(O)c(=O)cc-2oc2cc(O)c(O)cc12,12.0%,5.62µM*,3.2%,23.5,?,95.3
Cc1ccc(OCc2nnc3sc(-c4cccc(N(C)C)c4)nn23)cc1,/,18.0%,/,/,/,/
O=C1c2cccc3c(O)ccc(c23)C(=O)N1Cc1ccco1,-2.6%,?,9.4%,99.2*,-51.0%,-18.7
O=C(NC(=S)NCc1ccc(F)cc1)c1ccccc1,1.7%,15.8µM*,-0.4%,1.6,0.9%,2.4
COC(=O)COc1cc(OCC(=O)OC)c2c(C)c(Cl)c(=O)oc2c1,12.6%,-0.3%,1.0%,-0.1,-10.8%,-14.3
Cc1nnc(N2C(=O)C(O)=C(C(=O)c3ccco3)C2c2ccc(C(C)C)cc2)s1 (stereo not drawn),-1.9%,44.7µM*,-12.5%,2.1,-5.6%,-21.1
O=C(c1nc(-c2cccc(C(F)(F)F)c2)c2ccccn12)N1CCCC1,/,12.6%,/,/,/,/
O=C(N/N=C\c1cccs1)c1ccccn1,/,-20.5%,/,/,/,/
CCCN1C(=O)c2[nH]nc(-c3ccccc3O)c2C1c1ccc(OC)c(OC)c1 (stereo not drawn),/,-5.1%,/,/,/,/
COc1ccccc1C(=O)NNC(=S)NC(=O)c1cc(OC)c(OC)c(OC)c1,-2.9%,39.8µM*,0.9%,5.1,4.5%,11.8
Cc1ccc(C(=O)/C=C/c2cc(Br)c(O)c(Br)c2)cc1,/,28.2µM*,/,/,/,/
Cc1cccc(Cn2c(NCCCn3ccnc3)nc3c2c(=O)[nH]c(=O)n3C)c1,/,36.4%,/,/,/,/
COc1cccc(NC(=O)CSc2nnc(COc3ccc4c(c3)CCCC4)o2)c1,-6.3%,14.1µM*,1.8%,0.2,1.2%,-3.9
Cc1ccc2nc(-c3ccc(C)o3)cc(C(=O)O)c2c1,/,5.01µM*,/,/,/,/
CCOc1cc(/C=N/Nc2ccc(S(=O)(=O)Nc3ccccc3C(=O)O)cc2[N+](=O)[O-])cc(Cl)c1O,-1.3%,35.5µM*,0.6%,0.2,-0.7%,-1.6
O=S(=O)(/N=C(/NC(=S)Nc1ccccc1)c1ccccc1)c1ccc(Cl)cc1,4.4%,39.8µM*,1.7%,1.4,?,1.0
CC(C)c1ccccc1OCCNC(=S)NC(=O)c1cccnc1,-6.0%,39.8µM*,-10.6%,1.0,-29.6%,1.9
CC(C(=O)NC(=O)NC12CC3CC(CC(C3)C1)C2)n1cnc2c1c(=O)n(C)c(=O)n2C (stereo not drawn),/,6.6%,/,/,/,/
O=Cc1ccc(Sc2ccc(Cl)cc2)cc1,/,16.9%,/,/,/,/
O=C(c1ccco1)N1CCN(CCOCCOc2cccc3ccccc23)CC1,-3.6%,?,-1.1%,-0.4,-6.8%,-8.9
O=C(CCNc1ccc(F)cc1)c1cc2ccccc2o1,-12.4%,?,-20.4%,0.6,-2.6%,13.7
CC(C)CN1C(=O)/C(=C/c2ccco2)NC1=S,-0.6%,28.2µM*,0.2%,-0.6,-0.2%,10.3
O=C(O)c1cccc(NC(=S)NC(=O)c2ccc(-c3ccc(Cl)cc3)o2)c1,2.3%,12.6µM*,1.2%,0.7,-7.7%,25.4

# Screens (PubChem)
